According to PMC7826789 (International Journal of Molecular Sciences, 2021):

Tested on: MARK4
Conditions: Compound Concentration (nM):1000
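Also: KINOMEscan scanMAX binding as percent activity remaining versus control; lower means stronger binding.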

Percent Control, inactive:
COc1cccc(-n2ncc3c(N/N=C/c4ccncc4)ncnc32)c1 [GW784752X] 84%
C[C@@H](Oc1cc(-n2cnc3ccc(OC4CCN(C)CC4)cc32)sc1C(N)=O)c1ccccc1Cl [GSK579289A] 89%
Cl.O=C(Nc1ccc(Oc2ccc3[nH]c(NC(=O)c4ccccc4)nc3c2)cc1)Nc1cc(C(F)(F)F)ccc1F [GW709042A] 76%
C/C(Nc1ccc(S(N)(=O)=O)cc1)=C1/C(=O)Nc2ccccc21 [GW335962X] 87%
